This is an account of results in ChEMBL document CHEMBL3988442, “University of Dundee, Small-Polar-MMV Screening Library” (2021).

For some assays here: Entries with a potency or affinity are not part of this list.

Common to all, as to set-up: scale not given: direction of the effect not stated beside the values
The target of experiment [1] is Protein translocase subunit SecA (Escherichia coli (strain K12)) (UniProt P10408). Description: Assay to Identify E. coli SecA ATPase Inhibitors. In kind it is functional. Particulars: 30 µM.
Experiment [2] concerns the target T1, Ubiquitin-activating enzyme e1, putative (Leishmania donovani (strain BPK282A1)) (UniProt E9BSI1).
T1 sequence (whole entry): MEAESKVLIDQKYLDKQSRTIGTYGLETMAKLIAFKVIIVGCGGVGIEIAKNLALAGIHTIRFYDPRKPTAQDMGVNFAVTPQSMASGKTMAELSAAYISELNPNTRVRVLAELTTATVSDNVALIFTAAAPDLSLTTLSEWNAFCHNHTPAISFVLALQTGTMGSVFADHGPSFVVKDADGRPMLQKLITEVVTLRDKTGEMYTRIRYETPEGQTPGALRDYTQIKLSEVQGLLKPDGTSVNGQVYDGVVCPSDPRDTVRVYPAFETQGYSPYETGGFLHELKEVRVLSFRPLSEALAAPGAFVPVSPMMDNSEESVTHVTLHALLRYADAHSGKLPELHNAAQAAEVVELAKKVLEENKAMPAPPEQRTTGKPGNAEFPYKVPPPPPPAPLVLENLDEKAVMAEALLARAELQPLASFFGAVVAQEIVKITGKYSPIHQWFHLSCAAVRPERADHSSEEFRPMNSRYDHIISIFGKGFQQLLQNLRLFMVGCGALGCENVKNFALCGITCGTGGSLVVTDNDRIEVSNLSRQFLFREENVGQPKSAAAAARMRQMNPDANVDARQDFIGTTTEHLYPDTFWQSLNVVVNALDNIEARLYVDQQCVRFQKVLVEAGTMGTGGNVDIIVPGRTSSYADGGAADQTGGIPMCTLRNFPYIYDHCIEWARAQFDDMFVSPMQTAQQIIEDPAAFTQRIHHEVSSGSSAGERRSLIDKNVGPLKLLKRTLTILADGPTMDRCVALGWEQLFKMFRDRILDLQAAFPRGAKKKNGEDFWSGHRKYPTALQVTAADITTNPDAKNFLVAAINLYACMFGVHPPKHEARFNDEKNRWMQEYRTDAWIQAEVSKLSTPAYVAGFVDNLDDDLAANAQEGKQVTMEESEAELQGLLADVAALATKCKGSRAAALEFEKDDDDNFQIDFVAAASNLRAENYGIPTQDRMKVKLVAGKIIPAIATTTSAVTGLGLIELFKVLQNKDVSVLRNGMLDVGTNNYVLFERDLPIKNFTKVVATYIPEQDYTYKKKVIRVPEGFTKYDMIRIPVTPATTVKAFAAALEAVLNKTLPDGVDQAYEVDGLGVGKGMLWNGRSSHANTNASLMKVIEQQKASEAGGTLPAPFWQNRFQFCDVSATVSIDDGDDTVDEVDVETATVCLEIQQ
Description: Leishmania donovani Ubiquitin Activating Enzyme (LdE1). Particulars: 30 µM. In kind it is functional.

For experiment [3], the target named is AMP-activated protein kinase, AMPK (Homo sapiens) (UniProt P54646+O43741+P54619+Q9UGJ0+Q9Y478+Q13131+Q9UGI9). Kind of experiment: AMP-dependent Kinase enzyme assay. An in vitro enzyme assay that detects ADP turnover that is directly proportional to AMPK activity. This uses naive AMPK that is activated during the assay with MK-8722. Particulars: 30 µM. The experiment is classed as functional.

The target in experiment [4] is Sialic acid-binding Ig-like lectin 9 (Homo sapiens) (UniProt Q9Y336). Kind of experiment: Hs-Siglec9 ALPHAscreen SOP 20170721. The conditions noted are these: 10 µM. (In general: Bead proximity is the source of the signal in Alpha formats.)
The subject of another experiment is Trypanosoma cruzi. Description: Trypanosoma cruzi phosphomannomutase and mannose-1-phosphate guanylyltransferase assay. Particulars: 10 µM. In kind it is functional.
The target in experiment [5] is T2, Arginase-2, mitochondrial (Homo sapiens) (UniProt P78540).
T2 sequence (whole entry): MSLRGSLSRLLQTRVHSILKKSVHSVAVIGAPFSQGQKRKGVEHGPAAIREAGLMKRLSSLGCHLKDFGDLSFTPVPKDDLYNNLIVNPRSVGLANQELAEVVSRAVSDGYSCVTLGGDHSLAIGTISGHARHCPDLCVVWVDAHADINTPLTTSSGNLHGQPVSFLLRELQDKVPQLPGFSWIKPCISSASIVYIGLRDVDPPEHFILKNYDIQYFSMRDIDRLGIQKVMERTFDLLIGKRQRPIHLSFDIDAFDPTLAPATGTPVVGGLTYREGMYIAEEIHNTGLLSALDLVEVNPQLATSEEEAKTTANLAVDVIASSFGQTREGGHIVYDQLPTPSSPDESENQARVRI
Description: in vitro enzyme assay to detect the production of urea directly proportional to the activity of Arginase II. Also: in the data most compounds retested in dose-response had high values. The experiment is classed as functional. Particulars: 33.3 µM.

The target in experiment [6] is T3, Proteasome subunit beta (Trypanosoma cruzi) (UniProt O96673).
T3 sequence (whole entry): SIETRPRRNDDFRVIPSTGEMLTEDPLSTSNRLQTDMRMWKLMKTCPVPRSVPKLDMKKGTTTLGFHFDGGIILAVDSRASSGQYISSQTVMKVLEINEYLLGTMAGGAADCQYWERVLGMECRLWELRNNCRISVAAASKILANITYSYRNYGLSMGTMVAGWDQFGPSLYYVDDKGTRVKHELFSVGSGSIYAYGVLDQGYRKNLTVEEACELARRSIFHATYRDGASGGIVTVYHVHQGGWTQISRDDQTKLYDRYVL
Kind of experiment: Trypanosoma cruzi proteasome chymotrypsin-like activity (TcProtChymo) assay. Also: in the data most compounds retested in dose-response had high values. The experiment is classed as functional. Particulars: 9.37 µM.

For a further experiment, the species on record is Homo sapiens. Description: To identify inhibition of the IFN signalling (Jak-Stat) pathway via expression of an eGFP reporter gene under the control of an IFN-stimulated response element (ISRE) containing MxA promoter. The conditions noted are these: 30 µM. In kind it is functional.
Experiment [7] concerns the target T4, Tyrosyl-tRNA synthetase, putative (Trypanosoma cruzi (strain CL Brener)) (UniProt Q4DSP6).
T4 sequence (whole entry): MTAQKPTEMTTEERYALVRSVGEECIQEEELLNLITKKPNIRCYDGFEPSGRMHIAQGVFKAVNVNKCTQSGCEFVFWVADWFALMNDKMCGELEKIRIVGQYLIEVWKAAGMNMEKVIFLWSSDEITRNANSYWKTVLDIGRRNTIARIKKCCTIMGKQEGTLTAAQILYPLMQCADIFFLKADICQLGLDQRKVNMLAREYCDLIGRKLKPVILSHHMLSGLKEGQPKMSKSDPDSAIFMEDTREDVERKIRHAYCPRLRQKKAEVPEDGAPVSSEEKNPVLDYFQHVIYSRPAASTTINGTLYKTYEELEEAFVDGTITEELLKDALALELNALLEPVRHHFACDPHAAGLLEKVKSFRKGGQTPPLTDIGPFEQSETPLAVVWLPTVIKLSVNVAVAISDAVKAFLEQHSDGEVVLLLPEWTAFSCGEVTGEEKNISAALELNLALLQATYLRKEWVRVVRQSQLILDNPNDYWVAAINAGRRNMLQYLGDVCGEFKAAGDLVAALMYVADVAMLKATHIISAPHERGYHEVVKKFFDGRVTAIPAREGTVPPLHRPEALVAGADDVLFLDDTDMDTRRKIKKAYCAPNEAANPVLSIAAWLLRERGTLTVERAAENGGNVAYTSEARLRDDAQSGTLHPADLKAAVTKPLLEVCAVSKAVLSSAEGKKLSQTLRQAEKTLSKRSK
Description: Trypanosoma cruzi tyrosyl tRNA synthetase (TcYRS) _High Tyrosine SOP. Also: in the data most compounds retested in dose-response had high values. In kind it is functional. Particulars: 30 µM.

Experiment [8] has as its target T4, Tyrosyl-tRNA synthetase, putative (Trypanosoma cruzi (strain CL Brener)). Description: Trypanosoma cruzi tyrosyl tRNA synthetase (TcYRS) SOP. The experiment is classed as functional. The conditions noted are these: 30 µM.
Experiment [9] has as its target Chromo domain-containing protein 1 (Saccharomyces cerevisiae (strain ATCC 204508 / S288c) (Baker's yeast)) (UniProt P32657). Kind of experiment: ScCHD-1 Enzyme Inhibition Assay. Also: in the data most compounds retested in dose-response had high values. The experiment is classed as functional. Particulars: 30 µM.

Sequence of Chromo domain-containing protein 1 (Saccharomyces cerevisiae (strain ATCC 204508 / S288c) (Baker's yeast)) (P32657 whole entry, the tested form may be a part): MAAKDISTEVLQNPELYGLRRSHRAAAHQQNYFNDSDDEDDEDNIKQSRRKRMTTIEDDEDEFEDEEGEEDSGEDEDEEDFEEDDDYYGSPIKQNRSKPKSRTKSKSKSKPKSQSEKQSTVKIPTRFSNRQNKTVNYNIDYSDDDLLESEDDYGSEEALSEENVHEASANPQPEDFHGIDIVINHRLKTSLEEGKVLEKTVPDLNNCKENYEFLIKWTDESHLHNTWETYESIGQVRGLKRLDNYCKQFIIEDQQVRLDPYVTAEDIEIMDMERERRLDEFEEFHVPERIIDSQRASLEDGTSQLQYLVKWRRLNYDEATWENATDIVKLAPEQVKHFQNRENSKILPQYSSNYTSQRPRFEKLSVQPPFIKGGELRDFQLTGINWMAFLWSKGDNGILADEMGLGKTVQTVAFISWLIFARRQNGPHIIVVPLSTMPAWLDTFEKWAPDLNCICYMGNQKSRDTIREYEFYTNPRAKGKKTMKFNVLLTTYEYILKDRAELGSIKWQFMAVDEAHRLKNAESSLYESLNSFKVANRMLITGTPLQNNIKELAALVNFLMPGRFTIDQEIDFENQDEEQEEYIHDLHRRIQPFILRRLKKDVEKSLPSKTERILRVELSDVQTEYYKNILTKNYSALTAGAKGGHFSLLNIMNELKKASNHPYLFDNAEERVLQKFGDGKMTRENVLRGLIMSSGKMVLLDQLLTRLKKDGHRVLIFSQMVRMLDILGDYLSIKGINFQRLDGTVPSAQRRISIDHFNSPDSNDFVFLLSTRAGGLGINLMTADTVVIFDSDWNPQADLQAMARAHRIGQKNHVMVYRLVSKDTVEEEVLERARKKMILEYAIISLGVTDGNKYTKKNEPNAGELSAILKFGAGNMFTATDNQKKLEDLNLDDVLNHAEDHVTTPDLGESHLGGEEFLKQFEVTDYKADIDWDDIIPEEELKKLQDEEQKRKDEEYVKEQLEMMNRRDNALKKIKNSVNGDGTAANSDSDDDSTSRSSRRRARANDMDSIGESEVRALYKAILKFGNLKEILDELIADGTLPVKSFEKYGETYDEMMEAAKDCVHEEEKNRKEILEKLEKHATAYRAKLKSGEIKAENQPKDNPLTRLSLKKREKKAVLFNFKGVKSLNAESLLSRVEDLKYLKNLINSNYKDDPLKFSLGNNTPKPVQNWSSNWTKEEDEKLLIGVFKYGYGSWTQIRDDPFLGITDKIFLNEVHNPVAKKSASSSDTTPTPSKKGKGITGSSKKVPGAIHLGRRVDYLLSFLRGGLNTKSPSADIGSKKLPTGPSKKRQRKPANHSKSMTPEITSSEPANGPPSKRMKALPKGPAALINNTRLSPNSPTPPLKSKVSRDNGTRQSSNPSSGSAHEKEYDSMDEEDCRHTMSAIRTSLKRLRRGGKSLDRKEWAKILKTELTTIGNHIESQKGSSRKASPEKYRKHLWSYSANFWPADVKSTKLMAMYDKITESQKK
Sequence of Protein translocase subunit SecA (Escherichia coli (strain K12)) (P10408 whole entry): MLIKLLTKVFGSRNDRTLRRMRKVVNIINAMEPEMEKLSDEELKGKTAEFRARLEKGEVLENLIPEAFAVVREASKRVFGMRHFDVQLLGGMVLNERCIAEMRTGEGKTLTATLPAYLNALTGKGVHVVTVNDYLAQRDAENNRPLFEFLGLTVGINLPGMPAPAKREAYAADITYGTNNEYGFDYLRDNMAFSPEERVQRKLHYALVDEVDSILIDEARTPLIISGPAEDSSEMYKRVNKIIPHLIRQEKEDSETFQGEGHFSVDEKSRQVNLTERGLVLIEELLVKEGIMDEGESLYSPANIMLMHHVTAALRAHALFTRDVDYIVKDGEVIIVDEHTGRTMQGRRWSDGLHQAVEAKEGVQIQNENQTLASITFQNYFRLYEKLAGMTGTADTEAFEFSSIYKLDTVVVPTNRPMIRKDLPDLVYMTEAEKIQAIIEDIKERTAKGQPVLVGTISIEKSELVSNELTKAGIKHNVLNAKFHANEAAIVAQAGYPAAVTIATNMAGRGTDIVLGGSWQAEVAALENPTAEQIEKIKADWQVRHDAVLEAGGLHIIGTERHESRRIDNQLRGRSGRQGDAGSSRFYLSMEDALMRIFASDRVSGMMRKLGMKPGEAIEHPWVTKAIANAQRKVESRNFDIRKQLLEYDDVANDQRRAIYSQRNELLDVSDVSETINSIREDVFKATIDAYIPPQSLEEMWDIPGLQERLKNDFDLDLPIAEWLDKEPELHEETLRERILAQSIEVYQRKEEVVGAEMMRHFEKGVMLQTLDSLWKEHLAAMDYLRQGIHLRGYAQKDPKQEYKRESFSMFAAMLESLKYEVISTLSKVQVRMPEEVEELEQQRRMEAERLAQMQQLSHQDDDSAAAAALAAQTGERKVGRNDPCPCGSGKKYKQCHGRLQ
Sequence of Sialic acid-binding Ig-like lectin 9 (Homo sapiens) (Q9Y336 whole entry): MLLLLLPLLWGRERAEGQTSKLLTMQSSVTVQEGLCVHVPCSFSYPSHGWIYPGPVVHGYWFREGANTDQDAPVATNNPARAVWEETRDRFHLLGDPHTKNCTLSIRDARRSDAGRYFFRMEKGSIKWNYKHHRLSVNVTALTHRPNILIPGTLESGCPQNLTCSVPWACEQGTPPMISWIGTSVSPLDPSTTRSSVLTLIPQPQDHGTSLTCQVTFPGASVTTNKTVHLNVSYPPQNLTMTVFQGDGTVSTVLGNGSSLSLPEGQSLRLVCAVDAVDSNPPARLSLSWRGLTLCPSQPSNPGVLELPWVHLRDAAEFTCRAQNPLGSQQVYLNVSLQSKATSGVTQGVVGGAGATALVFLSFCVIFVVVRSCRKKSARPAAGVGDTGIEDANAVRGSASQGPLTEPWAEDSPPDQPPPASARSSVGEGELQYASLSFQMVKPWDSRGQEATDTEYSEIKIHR

In the case of `CCCc1nc(C)cc(N2CCC3(CCC(=O)N(CCOC)C3)CC2)n1`, the Percent Effect in experiment [1] is -4.76%; in [2], 10.8%; in [3], -6.4%; in experiment [4] it was -1.18%; with Trypanosoma cruzi it was -0.489%; in [5], -0.744%. The Percent Effect in experiment [6] was 10.9%; in the experiment listed under Homo sapiens it was -7.21%; in experiment [7] it was 4.3%; in [8], 13.6%; in experiment [9] it was -3.56%.
For `Cc1ccc(N2CCCC(NCC(=O)Nc3cc(C)no3)C2)nn1` (stereo not given), the Percent Effect in experiment [1] is -1.36%; in [2], 13.9%; in experiment [3], -2.91%; in [4] it was -5.54%; in the experiment with Trypanosoma cruzi it was -3.59%; in [5] it was 0.215%. For the same compound, the Percent Effect in [6] was 13%; in the experiment listed under Homo sapiens, 17.8%; in experiment [7], 1.04%; in experiment [8] it was 7.59%; in experiment [9] it was -23.2%.
Consider `CC(Cn1cccn1)NC(=O)Nc1ccc(N(C)C)nc1` (stereo not given), for which the Percent Effect in [1] is -4.33%; in experiment [2] it was 1.39%; in [3], -12.7%; in experiment [4] it was -12%; with Trypanosoma cruzi it was -7.09%; in experiment [5], 0.883%. Further, the Percent Effect in [6] was 22.3%; in the experiment listed under Homo sapiens it was 10.8%; in experiment [7], 1.05%; in [8], -2.56%; in experiment [9] it was -1.82%.
As for `CC(C)c1nc(C2CCCN2CC(=O)N2CCc3ccccc32)no1` (stereo not given), the Percent Effect was -3.88% in experiment [1]; -7.89% in experiment [2]; 5.96% in [3]; 5.77% in experiment [4]; -2.82% in the experiment with Trypanosoma cruzi; -1.15% in experiment [5]. The Percent Effect in experiment [6] is -2.51%; in the experiment filed under Homo sapiens, -0.0405%; in [7] it was -3.43%; in experiment [8] it was -4.88%; in experiment [9], 6.73%.
`CCc1nc(C2CCCN2Cc2nc(CCOC)no2)no1` (stereo not given): the Percent Effect is -3.77% in experiment [1]; 10.4% in experiment [2]; -0.579% in experiment [3]; 7.16% in experiment [4]; 6.59% in the experiment with Trypanosoma cruzi; -5.52% in [5]. The Percent Effect in experiment [6] is 3.49%; in the experiment filed under Homo sapiens, -6.27%; in experiment [7], 3.23%; in [8] it was 11.1%; in experiment [9], -7.19%.
As to `Cc1ccc2c(c1)C1(CC2)CCN(c2nncs2)CC1`, the Percent Effect is -0.497% in [1]; 0% in [2]; 5.45% in experiment [3]; 1.98% in [4]; 1.59% with Trypanosoma cruzi; 3.59% in experiment [5]. Besides, the Percent Effect was 7.28% in experiment [6]; 20.4% in the experiment filed under Homo sapiens; 6.25% in experiment [7]; 11.1% in experiment [8]; 5.12% in experiment [9].
As to `O=C(Cn1ccc2ccccc21)NCc1ccc(C(=O)O)cc1`, the Percent Effect in experiment [1] is -5.35%; in experiment [2] it was 2.63%; in experiment [3] it was 10.1%; in [4], 1.77%; in the experiment on Trypanosoma cruzi it was -1.85%; in [5], 0%. Further, the Percent Effect in experiment [6] was 15.8%; in the experiment listed under Homo sapiens, -18.3%; in experiment [7], -1.06%; in experiment [8], 10.4%; in experiment [9], -0.974%.
For the compound `CCc1nc(C(=O)N2CCCC2)nn1-c1ccccc1Cl`, the Percent Effect in experiment [1] is -7.61%; in [2], 10.5%; in [3], -8.39%; in experiment [4] it was 16.4%; in the experiment on Trypanosoma cruzi, 4.95%; in [5], 2.16%. Besides, the Percent Effect in [6] is 2.62%; in the experiment filed under Homo sapiens, 4.97%; in [7] it was 7.39%; in experiment [8] it was 18.5%; in [9], -7.11%.
With `Cc1ccc(C(C)N(C)Cc2nc3c(cnn3C)c(=O)[nH]2)cc1` (stereo not given), the Percent Effect was 0.32% in experiment [1]; 16.2% in experiment [2]; -5.9% in [3]; 6.25% in experiment [4]; 1.21% in the experiment on Trypanosoma cruzi; 3.88% in [5]. Moreover, the Percent Effect in [6] is 15.8%; in the experiment listed under Homo sapiens, 21.7%; in experiment [7], 7.92%; in [8], 13.4%; in experiment [9], -7.48%.
As for `Cc1cn2nc(N3CCCC3CC(C)(C)C)sc2n1` (stereo not given), the Percent Effect was -5.41% in experiment [1]; -1.27% in [2]; 7.29% in [3]; 3.5% in experiment [4]; 0.103% with Trypanosoma cruzi; 2.8% in experiment [5]. For the same compound, the Percent Effect in experiment [6] is 11%; in the experiment listed under Homo sapiens, 15.4%; in [7], 3.12%; in [8] it was 7.59%; in [9] it was -4.52%.
